Drawing on ChEMBL document CHEMBL3433997, “St. Jude Leishmania screening dataset” (2016), this text covers inhibition for 35 compounds.

What all share (assay type): functional
Assay [1] concerns the target Solute carrier family 2, facilitated glucose transporter member 1 (Homo sapiens) (UniProt P11166). Description: ST_JUDE_LEISH: Cytotoxicity at 2uM final concentration against transgenic Leishmania Mexicana promastigotes LmGLUT1 that are glucose transport deficient and complemented with the human glucose transporter GLUT1. Activity is measured by DNA content using SYBR green in vitro.

The target in assay [2] is Hexose transporter 1 (Plasmodium falciparum) (UniProt O97467). Description: ST_JUDE_LEISH: Cytotoxicity at 2uM final concentration against transgenic Leishmania Mexicana promastigotes LmPfHT that are glucose transport deficient and complemented with the Plasmodium falciparum hexose transporter. Activity is measured by DNA content using SYBR green in vitro.
Assay [3] deals with Glucose transporter (Leishmania mexicana) (UniProt O61059). The assay can be described thus: ST_JUDE_LEISH: Cytotoxicity at 2uM final concentration against transgenic Leishmania Mexicana promastigotes LmGT2 that are glucose transport deficient and complemented with the L. Mexicana glucose transporter 2. Activity is measured by DNA content using SYBR green in vitro.

The structures appear in SMILES notation.

Solute carrier family 2, facilitated glucose transporter member 1 (Homo sapiens), sequence (P11166 whole entry): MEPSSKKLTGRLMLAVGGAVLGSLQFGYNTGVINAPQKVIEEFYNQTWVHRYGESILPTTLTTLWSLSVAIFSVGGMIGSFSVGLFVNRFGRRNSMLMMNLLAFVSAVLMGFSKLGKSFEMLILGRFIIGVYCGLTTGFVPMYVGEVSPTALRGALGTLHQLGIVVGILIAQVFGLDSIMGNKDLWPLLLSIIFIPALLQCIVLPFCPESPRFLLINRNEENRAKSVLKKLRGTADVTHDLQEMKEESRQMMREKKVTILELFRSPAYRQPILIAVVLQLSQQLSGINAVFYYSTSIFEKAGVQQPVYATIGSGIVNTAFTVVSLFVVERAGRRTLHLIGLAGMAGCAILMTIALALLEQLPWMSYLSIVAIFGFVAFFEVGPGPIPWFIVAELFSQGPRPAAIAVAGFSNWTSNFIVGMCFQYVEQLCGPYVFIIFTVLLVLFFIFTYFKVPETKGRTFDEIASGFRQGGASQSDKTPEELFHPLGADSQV

Consider `Cc1ccccc1C1CCN(C2CCC(NC(=O)c3ccc(-c4cccc(C(F)(F)F)c4)o3)CC2)CC1` (stereo not given), for which the inhibition turned out to be 5.47% in assay [1], 2.19% in assay [2] and 3.24% in assay [3].
On the same counts, the results for `CN1CCCC1CCNCc1ccc(-c2ccc(CNCCc3ccccc3)cn2)cc1` (stereo not given) are 1.95%, 2.41% and 4.27%.
`CCC(C)NS(=O)(=O)c1ccc2nc(Nc3ccc(C)c(Cl)c3)n([C@H](C)C(C)(C)C)c2c1` (stereo not given in full): the inhibition was determined as 2.63% in assay [1], 2.57% in assay [2] and 0.57% in assay [3].
`Cn1nc(-c2ccccc2F)c2cc(C(=O)Nc3cccnc3)sc21`: the inhibition in assay [1] was found to be 3.76%; in assay [2], 2.08%; in assay [3], 2.9%.
Consider `N#Cc1ccc(NC(=O)Nc2ccc(OC(F)(F)F)cc2)cc1`, for which the results for the inhibition in assay [1], in assay [2] and in assay [3] were 2.17%, 1.59% and -0.05%, respectively.
With `CN(C)CCNC(=O)c1cccc(-c2cnc3ccc(NCc4ccc(Cl)c(Cl)c4)nn23)c1`, the inhibition turned out to be 8.3% in assay [1], 8.99% in assay [2] and 7.6% in assay [3].
On the same counts, the results for `Cc1cccc2nc(-c3cccc(-c4cccc(NC(=O)NCc5cccc(F)c5)c4)c3)[nH]c12` are 4.66%, 6.34% and 5.41%.
With `CCC(C)NC(=O)Nc1ccc(-c2cccc(-c3nc4cccc(C)c4[nH]3)c2)cc1` (stereo not given), the results for the inhibition in assay [1], in assay [2] and in assay [3] were 0.47%, 0.26% and -0.8%, respectively.
For the compound `Cn1cnc(CCNC(=O)c2cccc(-c3ccc(-c4nc5cc(F)ccc5[nH]4)cc3)c2)c1`, the results for the inhibition in assay [1], in assay [2] and in assay [3] were 1.27%, 1.88% and 0.3%, respectively.
As for `CCC(C)CN1CCN(c2ccc(NC(=O)c3cccs3)cc2)CC1C` (stereo not given), the inhibition in assay [1] is 0.37%; in assay [2], 0.02%; in assay [3] it was 1.01%.
For `O=C(/C=C/c1ccc(F)cc1)NC1CCC(CCN2CCCN(c3ccc(C(F)(F)F)cn3)CC2)CC1` (stereo not given) the same measures were 1.97%, -0.46% and -1.02%.
On the same counts, the results for `CCN1CCC(N(Cc2ccc(-c3ccc(C(F)(F)F)cc3)cc2)C(=O)Cn2c(CCc3cccc(F)c3F)nc(=O)c3ccccc32)CC1` are 1.25%, 2.57% and 3.43%.
For `CS(=O)(=O)c1ccc(CCNCc2ccc(-c3ccc(CN(C(=O)C4CC(=O)c5ccccc54)C4CCN(Cc5ccccc5)CC4)cc3)nc2)cc1` (stereo not given) the same measures were 1.6%, 1.34% and 2.34%.
For `OCCN1CCN(Cc2ccc(-c3cccc(-c4nc5cc(F)ccc5[nH]4)c3)cc2)CC1`, the inhibition in assay [1] was 2.82%; in assay [2] it was -0.2%; in assay [3], 0.18%.
For `CC(C)N1CCN(C(CN2CCN(CCCOc3ccc(-c4ccccc4)cc3)CC2)c2ccc(F)cc2)CC1` (stereo not given), the inhibition in assay [1] stood at 60.6%; in assay [2] it was 32%; in assay [3], 103%.
As to `O=C1Nc2cccc3c2C1(CCCCN1CCC(c2c[nH]c4cc(C(F)(F)F)ccc24)CC1)CCC3` (stereo not given), the inhibition in assay [1] came out at 3.89%; in assay [2], 1.75%; in assay [3], 0.54%.
For `Cc1nc2nc(N)nc(N)c2c(C)c1Cc1cccc(C#N)c1` the same measures were 3.44%, 2.87% and 2.88%.
On to `O=C(Nc1ccc(-c2cccc(-c3nc4cc(C(F)(F)F)ccc4[nH]3)c2)cc1)Nc1ccc(F)c(F)c1F`, for which the inhibition in assay [1] is 0.81%; in assay [2], 0.04%; in assay [3], -1.97%.
For `Cc1nc(C)c(-c2ccc(Oc3ccc(Cl)cc3Cl)cc2)c(O)c1Br` the same measures were -1.34%, -0.13% and 0.66%.
On the same counts, the results for `Cc1cc(N[C@@H](Cc2ccccc2)C(=O)NCc2cccc(F)c2)nc(NCCc2ccccc2)n1` are 5.82%, 4.21% and 2.48%.
For `CCCCCCNC(=O)C1Cc2c([nH]c3ccc(C)cc23)C2(CCN(CCc3ccccc3)CC2)N1` (stereo not given), the inhibition in assay [1] is 0.36%; in assay [2], 1.61%; in assay [3] it was 3.44%.
Take `CN1CCN(c2cc(-c3cccnc3)nc(-c3ccncc3)n2)CC1`: the inhibition in assay [1] turned out to be 5.56%; in assay [2], 5.65%; in assay [3] it was 3.57%.
For `c1ccc(Oc2ccc(Nc3ccnc4cc(-c5cccc(CN6CCOCC6)c5)ccc34)cc2)cc1`, the inhibition in assay [1] is -0.77%; in assay [2], 0.67%; in assay [3] it was 1.46%.
On the same counts, the results for `CC(=NNC(=N)N)c1ccc2c(c1)Cc1ccccc1-2` are -1.01%, 0.42% and -1.5%.
`c1ccc(-c2[nH]c3ccccc3c2CN2CCC(N3CCCCC3)CC2)nc1`: the inhibition was -2.72% in assay [1], -0.46% in assay [2] and -1.64% in assay [3].
As for `O=c1[nH]nc(-c2ccc(N3CCCC3)c([N+](=O)[O-])c2)c2ccccc12`, the inhibition in assay [1] amounted to 2.71%; in assay [2] it was 3.31%; in assay [3], 4.21%.
For `CN1CCC(C(=O)Nc2cccc(-c3cccc(-c4nc5cc(F)ccc5[nH]4)c3)c2)CC1` the same measures were 4.7%, 5.02% and 6.69%.
On to `CN(C)C(=O)c1ccc(CN(Cc2cccc(OC(C)(C)C)c2)Cc2ccc3c(c2)OCCO3)cc1`, for which the values for the inhibition in assay [1], in assay [2] and in assay [3] were 0.24%, -0.56% and 1%, respectively.
For `CC(=O)c1c(C)[nH]c(C(=O)Nc2ccc(-c3nc4ccc(C)cc4s3)cc2)c1C`, the values for the inhibition in assay [1], in assay [2] and in assay [3] were -0.62%, -4.21% and 2.35%, respectively.
For `COc1cccc2[nH]c(NCCCNCc3cc(Br)cc(Br)c3)nc12` the same measures were 3.51%, 1.26% and 2.63%.
Turning to `COc1ccc2c(=NN=Cc3ccccc3)cc(C)[nH]c2c1`, the values for the inhibition in assay [1], in assay [2] and in assay [3] were 12.1%, 11.5% and 8.31%, respectively.
For `Cc1cc2nc(-c3ccc(/C=C/C(=O)NCCc4ccccc4)cc3)[nH]c2cc1C` the same measures were 1.09%, 0.54% and 0.56%.
On the same counts, the results for `COc1cccc(O)c1CN1CCC2(CCCN(Cc3ccc(F)cc3)C2)C1` (stereo not given) are 1.04%, 2.73% and -0.21%.
For `CCCC1(NC[C@@H](O)[C@H](Cc2ccccc2)NC(=O)c2cc(NCC)cc(N3CCCCS3(=O)=O)c2)CC1` the same measures were 1.58%, 1.33% and -0.73%.
With `C=C[C@]1(C)C[C@@H](OC(=O)c2cncn(COC)c2=O)[C@]2(C)[C@H](C)CC[C@]3(CCC(=O)[C@H]32)[C@@H](C)[C@@H]1O`, the inhibition is -0.03% in assay [1], -0.92% in assay [2] and 0.15% in assay [3].

What is called inhibition is the change of the read-out against control, counted positive when it falls.
